Measurements published in PubChem BioAssay (NCATS).
Results filed as inconclusive are left out. Values without a mark were called inactive. The call rests on the fitted dose curve; in most records, active means well fitted inhibition curve with a large enough effect; inconclusive means small, poorly fitted or top-dose-only effect; inactive means flat fitted curve, though single readings scatter.

What follows are compounds tested against Calcium and integrin-binding protein 1 (Homo sapiens) (UniProt Q99828) (assay: Primary qHTS for Identification of Calcium Integrin Binding Protein 1 (CIB1) Competitor (AID 1508620; further: top concentration of the series differs between compounds)). Details: CIB1-GST / FITC-alphaIIb peptide fluorescence polarization; series mostly up to 114 µM; activity change, negative = inhibition: at the top concentration.
Calcium and integrin-binding protein 1 (Homo sapiens), sequence (Q99828 whole entry, looked up): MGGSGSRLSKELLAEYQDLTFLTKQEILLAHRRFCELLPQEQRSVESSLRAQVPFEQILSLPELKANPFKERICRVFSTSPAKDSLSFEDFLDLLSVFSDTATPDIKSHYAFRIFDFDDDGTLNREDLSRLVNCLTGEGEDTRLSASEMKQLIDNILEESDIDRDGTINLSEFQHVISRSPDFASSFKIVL
Summary of the method: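 Fluorescence polarization competition: GST-tagged CIB1 (1 uM final) preincubated with compound 15 min at room temperature, then FITC-labelled alphaIIb peptide (100 nM final) added. After 15 min at room temperature, polarization read at Ex 480/Em 540.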
On the % scale 0 is the no-effect control and ±100 the full control effect.

SMILES | activity change, negative = inhibition
c1nc(NCC2CCCOC2)c2cc(-c3ccc4c(c3)OCO4)ccc2n1 (configuration not stated) | -13.3%
CC(=O)Nc1ccc(S(=O)(=O)N2CCN(S(=O)(=O)c3ccc4c(c3)OCCO4)CC2)cc1 | -14.7%
COc1ccccc1-c1nnc2n1N=C(c1c(OC)cccc1OC)CS2 | 6.7%
Cc1ccc(OCCn2c(CCNC(=O)c3cc(N)ccc3N)nc3ccccc32)cc1 | 2.35%
Nc1ccc2c(c1)C(=O)NS2(=O)=O | 1.28%
Cc1cc(C)nc(NC(=S)N2CCN(c3ccc4nncn4c3)CC2)c1 | -7.09%
Cc1cnc(-c2ccccc2C(F)F)nc1NCc1ccc(-n2ccnn2)cc1 | 4.72%
Cc1nc2ccccn2c1C(O)(c1ccccc1)c1ccccc1 | -0.997%
CC1=C(C(=O)Nc2ccc(C)cc2)C(c2ccccc2Br)N=C(Nc2nc3ccccc3o2)N1 (configuration not stated) | 3.81%
O=C(c1ccccc1)N1CCN(c2nc(-c3ccc(Br)cc3)cs2)CC1 | 3.47%
COc1cc(OC)cc(-c2nnc3n2N=C(c2cc(OC)ccc2OC)CS3)c1 | 1.56%
COc1ccc(NC(=O)c2cnn3c(C)cc(C)nc23)cc1Cl | 1.15%
CC(C)(C)OC(=O)N1CCN(c2ccc(NCc3ccnc(-c4ccc(C#N)cc4)n3)cc2)CC1 | -3.93%
Cc1ccc(OCCn2c(CCNC(=O)C3CCOCC3)nc3ccccc32)cc1 | 7.79%
CC(C)(C)[C@H](NC(=O)c1ccc(N)c(Cl)c1)C(=O)N1CCC[C@H]1C(=O)N[C@H](C#N)Cc1nn[nH]n1 | -9%
Cc1cc(C)nc(NC(=S)N2CCN(c3cccc(OC(F)F)c3)CC2)c1 | -7.5%
Cc1cc(C)nc(NC(=S)N2CCN(c3cccc(S(C)=O)c3)CC2)c1 (configuration not stated) | -26.6%
